{"source": "PubChem BioAssay AID422", "about": "(Emory University Molecular Libraries Screening Center, 2006)", "note": "Several values for one entry are separate records, joined by “and”; a condition that tells them apart may be missing. Equal entries are not always repeated. The campaign covered roughly 160,000 compounds. About 310 (0.19%) were called active. Rule as the data show it: active = inhibition above about 30%; inactive = the rest. The sample as a whole holds a higher share of actives than the screen did. More than one record can exist for a structure, and the calls need not agree.", "data": [{"target": "14-3-3 protein gamma (Homo sapiens) (UniProt P61981)", "sequence (P61981 whole entry, looked up)": "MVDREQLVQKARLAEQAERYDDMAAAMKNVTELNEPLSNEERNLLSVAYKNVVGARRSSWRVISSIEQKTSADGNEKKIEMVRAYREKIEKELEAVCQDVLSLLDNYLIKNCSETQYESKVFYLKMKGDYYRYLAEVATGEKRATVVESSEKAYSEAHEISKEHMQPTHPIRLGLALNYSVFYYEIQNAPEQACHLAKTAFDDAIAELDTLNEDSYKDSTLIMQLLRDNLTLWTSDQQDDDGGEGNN", "test": "14-3-3 gamma/Raf peptide interaction modulators – biochemical, fluorescence polarization, primary screen (AID 422);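 also: 0% = protein plus tracer without compound and 100% = blank with tracer alone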", "details": "FP, 14-3-3gamma / TMR-pS259-Raf peptide binding; at 40 µM; stronger effect = higher value", "values": [{"smiles": "O=C(Nc1nccs1)c1cc2cc(Cl)ccc2oc1=Nc1ccc(Br)cc1", "inhibition": "-1.07% (inactive)"}, {"smiles": "Cc1[nH]c2ccccc2c1C=Nc1ccc(O)cc1", "inhibition": "121% (active)"}, {"smiles": "O=C(O)c1ccccc1C(=O)Nc1cccc2cccnc12", "inhibition": "52.6% (active)"}, {"smiles": "Cc1ccc(/C(O)=C2\\C(=O)C(=O)N(CCC(=O)O)C2c2ccc(Br)cc2)cc1", "note": "(stereo unspecified)", "inhibition": "-1.96% (inactive)"}, {"smiles": "O=C(NCCC1=CCCCC1)c1ccc2c(=O)n(Cc3cccc(Br)c3)c(=S)[nH]c2c1", "inhibition": "-9.75% (inactive)"}, {"smiles": "O=C(CCSCc1cccc(F)c1)N1CCc2ccccc21", "inhibition": "-8.82% (inactive)"}, {"smiles": "O=C(O)c1ccc(N2NC(c3ccccc3)=CC2O)cc1", "note": "(stereo unspecified)", "inhibition": "-4.41% (inactive)"}, {"smiles": "COc1ccc(-c2nc(CS(=O)CC(=O)NCc3ccccn3)c(C)o2)cc1", "note": "(stereo unspecified)", "inhibition": "99.2% (active)"}, {"smiles": "S=c1[nH]nc(-c2cccs2)n1Cc1ccc2c(c1)OCO2", "inhibition": "-5.66% (inactive)"}, {"smiles": "Cc1cccc(-n2ncc3c(N4CCc5ccccc54)ncnc32)c1", "inhibition": "-10.6% (inactive) and 1.75% (inactive)"}, {"smiles": "COc1ccc([N+](=O)[O-])cc1NC(=O)c1c([N+](=O)[O-])cnn1C", "inhibition": "-2.94% (inactive)"}, {"smiles": "Cc1ccc(Cl)cc1N1C(=O)C(N2C(=O)c3ccc([N+](=O)[O-])cc3C2=O)C1c1cccc(F)c1", "note": "(stereo unspecified)", "inhibition": "-4.78% (inactive)"}, {"smiles": "O=c1cc(-c2ccccc2)nc(SCCOc2ccc(Cl)cc2)[nH]1", "inhibition": "-2.33% (inactive)"}, {"smiles": "S=c1[nH]ncn1-c1cccnc1", "inhibition": "40.8% (active)"}, {"smiles": "COc1cc2ccccc2cc1C(=O)NCCc1ccccc1", "inhibition": "76% (active)"}, {"smiles": "Nc1ccc2c3c(cccc13)C(=O)NC2=O", "inhibition": "14.8% (inactive)"}, {"smiles": "O=C(Nc1cccc2c1C(=O)c1ccccc1C2=O)c1ccccc1Br", "inhibition": "-33.2% (inactive)"}, {"smiles": "O=C1c2cccc3c(N=Cc4ccccc4O)ccc(c23)C(=O)N1c1ccccc1", "inhibition": "31.4% (active)"}, {"smiles": "COc1ccc(NC(=O)Nc2cccc3cccnc23)cc1", "inhibition": "-2.7% (inactive)"}, {"smiles": "COc1cc(NS(=O)(=O)c2ccc3c(c2)CCN3C(C)=O)cc(OC)c1", "inhibition": "0.2% (inactive)"}, {"smiles": "O=C(Nc1cccc2cccnc12)c1cccc(N2C(=O)CCC2=O)c1", "inhibition": "2.56% (inactive)"}, {"smiles": "CCOC(=O)c1sc2ncnc(N3CCCC(C(=O)OCC)C3)c2c1C", "note": "(stereo unspecified)", "inhibition": "-2.94% (inactive)"}, {"smiles": "COC(=O)c1ccc(NC(=O)c2ccco2)cc1", "inhibition": "-6.08% (inactive)"}, {"smiles": "Cc1cc(NCCN2CCCCCC2)n2c(nc3ccccc32)c1C#N", "inhibition": "-60.5% (inactive)"}, {"smiles": "CC(=O)OCC#CCSc1nc2ccccc2o1", "inhibition": "-1.9% (inactive)"}, {"smiles": "O=C(NCc1ccco1)c1ccc2c(=O)n(Cc3ccc(Cl)cc3)c(=S)[nH]c2c1", "inhibition": "-14.3% (inactive)"}, {"smiles": "COc1ccc(N2C(=O)CCC(C(=O)Nc3ccc(Br)cc3C)C2c2ccc(OC)c(OC)c2)cc1", "note": "(stereo unspecified)", "inhibition": "-9.11% (inactive)"}, {"smiles": "CC(C)(c1ccc(NC(=O)C(F)(F)F)cc1)c1ccc(NC(=O)C(F)(F)F)cc1", "inhibition": "-13.8% (inactive)"}, {"smiles": "Cc1ccc2nc3c(nc2c1)C(=O)c1ccccc1C3=O", "inhibition": "-16.2% (inactive)"}, {"smiles": "Cc1ccc2[nH]cc(C(=O)c3ccccc3)c(=O)c2c1", "inhibition": "-15% (inactive)"}, {"smiles": "COc1ccccc1CNC(=O)c1cc(-c2ccc(Br)s2)nc2ccccc12", "inhibition": "-1.85% (inactive)"}, {"smiles": "O=C(CC1Sc2ccccc2NC1=O)NCCCSC1CCCCC1", "note": "(stereo unspecified)", "inhibition": "5.8% (inactive)"}, {"smiles": "COc1ccc(CNCC2OCCc3ccccc32)cc1OC", "note": "(stereo unspecified)", "inhibition": "-5.29% (inactive)"}, {"smiles": "Fc1ccc(Nc2nc(NCc3ccccc3)c3ccccc3n2)cc1", "inhibition": "-3.64% (inactive)"}, {"smiles": "COc1ccc(C2C(C(=O)c3cccs3)=C(O)C(=O)N2CCN(C)C)cc1", "note": "(stereo unspecified)", "inhibition": "11.4% (inactive)"}, {"smiles": "O=C(CCCOc1ccc(Br)cc1)Nc1ncc(Cc2ccc(F)cc2)s1", "inhibition": "-2.12% (inactive)"}, {"smiles": "COc1ccc(-c2nc(CS(=O)CC(=O)N3CCc4ccccc4C3)c(C)o2)cc1", "note": "(stereo unspecified)", "inhibition": "-4.26% (inactive)"}, {"smiles": "O=C(NCCN1CCCC1)C1CCC(CNS(=O)(=O)c2ccc(Cl)cc2)CC1", "note": "(stereo unspecified)", "inhibition": "1.41% (inactive)"}, {"smiles": "CN(C)c1ccc(Nc2cc(N3CCCC3)c3noc4c3c2C(=O)c2ccccc2-4)cc1", "inhibition": "-88.4% (inactive)"}, {"smiles": "CN(Cc1ccccc1)S(=O)(=O)c1ccc2c(c1)CCN2C(=O)C1CCC1", "inhibition": "-4.53% (inactive)"}, {"smiles": "O=C(CSc1nc2ccccc2[nH]1)c1cccs1", "inhibition": "-10.8% (inactive) and -0.41% (inactive)"}, {"smiles": "COc1ccc(C2C=C(c3ccc(OC(F)F)cc3)Nc3ncnn32)cc1", "note": "(stereo unspecified)", "inhibition": "4.5% (inactive)"}, {"smiles": "COc1cc2c(cc1OC)C(COc1ccc3c(C)cc(=O)oc3c1)N(C(=O)c1cc(C)cc(C)c1)CC2", "note": "(stereo unspecified)", "inhibition": "-4.93% (inactive)"}, {"smiles": "CSc1nc(OCC(=O)c2ccccc2)c2c3c(sc2n1)CCCC3", "inhibition": "4.08% (inactive)"}, {"smiles": "O=C(Nc1ccccc1C(F)(F)F)c1ccc(SC2CCCCC2)c([N+](=O)[O-])c1", "inhibition": "-3.43% (inactive)"}, {"smiles": "CCCOc1ccccc1C1NC(=O)NC(C)=C1C(=O)OCC1CCCO1", "note": "(stereo unspecified)", "inhibition": "3.08% (inactive)"}, {"smiles": "CCN1C(=O)c2cccc3c(N)ccc1c23", "inhibition": "5.38% (inactive)"}, {"smiles": "COc1cccc(C=Nc2cccc(C(=O)Nc3cccc4ccccc34)c2)c1O", "inhibition": "2.57% (inactive)"}, {"smiles": "CSc1nnc2c(n1)OC(c1ccccc1Cl)Nc1ccccc1-2", "note": "(stereo unspecified)", "inhibition": "31.9% (active)"}, {"smiles": "Cn1ccnc1SCC(=O)Nc1ccc(F)cc1", "inhibition": "-12.9% (inactive)"}, {"smiles": "COC(=O)c1ccc2c(c1N)C(=O)c1ccccc1C2=O", "inhibition": "-200% (inactive)"}, {"smiles": "CCC(=O)N1CCc2cc(S(=O)(=O)CCC(=O)N3CCN(c4cccc(OC)c4)CC3)ccc21", "inhibition": "3.36% (inactive)"}, {"smiles": "CCOCCn1cnc2sc(C(=O)N3CCN(c4ccccn4)CC3)c(C)c2c1=O", "inhibition": "1.28% (inactive)"}, {"smiles": "CC(=O)Nc1ccccc1Sc1ccc2c3c(cccc13)C(=O)N(c1ccc(C)cc1)C2=O", "inhibition": "-10.1% (inactive)"}, {"smiles": "CC(=O)C1=NN(c2ccccc2)C(c2c[nH]c3ccccc23)N1c1ccc(N2CCOCC2)c(Cl)c1", "note": "(stereo unspecified)", "inhibition": "-3.29% (inactive)"}, {"smiles": "CN(C)/C=C1/Nc2ccccc2C1=O", "inhibition": "-0.95% (inactive)"}, {"smiles": "COC(=O)C1=CN(C)C=C(C(=O)OC)C1c1cc(OC)ccc1OC", "inhibition": "1.92% (inactive)"}, {"smiles": "CCOc1ccccc1C(=O)Nc1ccc(I)cc1C", "inhibition": "-132% (inactive)"}, {"smiles": "COc1ccc2cc(-c3nnc(Nc4ccccc4F)s3)c(=O)oc2c1", "inhibition": "-11.4% (inactive)"}, {"smiles": "O=C(OCCN1C(=O)c2ccccc2C1=O)c1ccc([N+](=O)[O-])cc1", "inhibition": "5.13% (inactive)"}, {"smiles": "COC(=O)c1ccccc1NC(=O)CCCn1nc([N+](=O)[O-])c(Cl)c1C", "inhibition": "-3.89% (inactive)"}, {"smiles": "C=CCSc1nc2ccccc2[nH]1", "inhibition": "50.5% (active) and -1.38% (inactive)"}, {"smiles": "O=C(COc1ccc(C2CCCCC2)cc1)Nc1ccc(-c2nc3ncccc3o2)cc1", "inhibition": "-12.3% (inactive)"}, {"smiles": "CCCCNC(=O)C1CCC(=O)N1CCc1ccccc1", "note": "(stereo unspecified)", "inhibition": "-1.84% (inactive)"}, {"smiles": "COc1ccc(C2C=C(c3ccc(-c4ccccc4)cc3)Nc3ncnn32)cc1", "note": "(stereo unspecified)", "inhibition": "-7.71% (inactive)"}, {"smiles": "CN1C(=O)c2cccc3c(N)ccc(c23)C1=O", "inhibition": "85.5% (active)"}, {"smiles": "O=C(c1ccco1)N1CCN(c2cccc(Cl)c2)CC1", "inhibition": "-9.3% (inactive)"}, {"smiles": "O=C(CN1CCCN(S(=O)(=O)c2ccc(Br)cc2)CC1)Nc1ccccc1F", "inhibition": "-7.48% (inactive)"}, {"smiles": "CCc1ccc(OCCSc2nc3ccccc3c(=O)[nH]2)cc1", "inhibition": "-1.81% (inactive)"}, {"smiles": "O=S(=O)(Nc1ccccn1)c1ccccc1", "inhibition": "-1.79% (inactive)"}, {"smiles": "O=C1C2CC=C(Cl)CC2C(=O)N1c1ccc(O)cc1", "note": "(stereo unspecified)", "inhibition": "-3.22% (inactive)"}, {"smiles": "COc1ccc(C2C3=C(CCCC3=O)OC3=C2C(=O)CCC3)cc1", "inhibition": "0.11% (inactive)"}, {"smiles": "COc1ccc(-n2ncc3c(N4CCCc5ccccc54)ncnc32)cc1", "inhibition": "43.9% (active)"}, {"smiles": "Cc1ccc(-c2cc(C(=O)OCC(C)C)c3cc(C)ccc3n2)cc1", "inhibition": "3.92% (inactive)"}, {"smiles": "O=C(OCC(=O)N1CCCC1)c1ccco1", "inhibition": "-8.04% (inactive)"}, {"smiles": "Cc1ccc(C2OC3(C(=O)c4ccccc4C3=O)C3C(=O)N(c4ccc(Br)cc4)C(=O)C23)cc1", "note": "(stereo unspecified)", "inhibition": "-39.8% (inactive)"}, {"smiles": "c1ccc2[nH]c(-c3nc4ccccc4[nH]3)nc2c1", "inhibition": "-4.13% (inactive)"}, {"smiles": "COc1ccc(CN2C(=O)CCC2(C)C(=O)NC2CCCCCC2)c(OC)c1", "note": "(stereo unspecified)", "inhibition": "-7.62% (inactive)"}, {"smiles": "Cc1ccc(CNC(=O)CN2CCN(Cc3ccc(Cl)cc3)C2=O)cc1", "inhibition": "-3.75% (inactive)"}, {"smiles": "Cc1ccccc1N1C(=O)C2C3C=CC(C4CC34)C2C1=O", "note": "(stereo unspecified)", "inhibition": "8.35% (inactive)"}, {"smiles": "Cc1ccc(NC(=O)c2cccc(Oc3ccc(C#N)cc3)c2)cc1", "inhibition": "-12% (inactive)"}, {"smiles": "COc1cc2c(=O)n(CC3CCCO3)c(=O)n(CC(=O)c3ccc(Br)cc3)c2cc1OC", "note": "(stereo unspecified)", "inhibition": "-0.78% (inactive)"}, {"smiles": "CC1CC(C)CN(C(=O)c2cc3c(=O)oc4ccccc4c3s2)C1", "note": "(stereo unspecified)", "inhibition": "-6.3% (inactive)"}, {"smiles": "CSc1cccc(NC(=O)C2c3ccccc3C(=O)N3CCc4ccccc4C23)c1", "note": "(stereo unspecified)", "inhibition": "-1.47% (inactive)"}, {"smiles": "O=c1c2ccc(-c3ncc(-c4ccccc4)o3)c3cccc(c32)c2nc3cccc4cccc(c43)n12", "inhibition": "-3.12% (inactive)"}, {"smiles": "CCOc1cc2c(cc1OCC)C1C(C(=O)NCCN3CCOCC3)c3ccccc3C(=O)N1CC2", "note": "(stereo unspecified)", "inhibition": "8.01% (inactive)"}, {"smiles": "Cc1ccc(-c2csc(Nc3ccccc3)n2)c(C)c1", "inhibition": "-4.17% (inactive)"}, {"smiles": "O=C(NCCn1cc(SCc2cccc(F)c2)c2ccccc21)c1ccccc1F", "inhibition": "0.8% (inactive)"}, {"smiles": "COc1ccc(NC(=O)CSc2nc3nc(C)cc(C)n3n2)c(OC)c1", "inhibition": "-15.5% (inactive)"}, {"smiles": "Cc1ccccc1N=Cc1cccc([N+](=O)[O-])c1O", "inhibition": "5.41% (inactive)"}, {"smiles": "COc1ccc(C2Nc3ccccc3NC3=C2C(=O)CC(c2cccc([N+](=O)[O-])c2)C3)cc1", "note": "(stereo unspecified)", "inhibition": "0.48% (inactive)"}]}]}
